# Test results published in article PMC4336329 (PLoS ONE, 2015).
# Out of some 310,000 compounds screened, about 14,000 (4.5%) showed an effect of 50% or more. Effects have a minus sign here. Only a selection was taken, and strong results are over-represented in it overall.
# Target: human ether-à-go-go-related gene (hERG) potassium channel (human, UniProt Q12809)
# Experiment: primary screen, population patch clamp on CHO cells stably expressing hERG; higher = less effect of the substance
# 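Note: peak tail current of the secondary pulse compared with the same well before compound.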
# human ether-à-go-go-related gene (hERG) potassium channel, sequence (Q12809 whole entry, looked up): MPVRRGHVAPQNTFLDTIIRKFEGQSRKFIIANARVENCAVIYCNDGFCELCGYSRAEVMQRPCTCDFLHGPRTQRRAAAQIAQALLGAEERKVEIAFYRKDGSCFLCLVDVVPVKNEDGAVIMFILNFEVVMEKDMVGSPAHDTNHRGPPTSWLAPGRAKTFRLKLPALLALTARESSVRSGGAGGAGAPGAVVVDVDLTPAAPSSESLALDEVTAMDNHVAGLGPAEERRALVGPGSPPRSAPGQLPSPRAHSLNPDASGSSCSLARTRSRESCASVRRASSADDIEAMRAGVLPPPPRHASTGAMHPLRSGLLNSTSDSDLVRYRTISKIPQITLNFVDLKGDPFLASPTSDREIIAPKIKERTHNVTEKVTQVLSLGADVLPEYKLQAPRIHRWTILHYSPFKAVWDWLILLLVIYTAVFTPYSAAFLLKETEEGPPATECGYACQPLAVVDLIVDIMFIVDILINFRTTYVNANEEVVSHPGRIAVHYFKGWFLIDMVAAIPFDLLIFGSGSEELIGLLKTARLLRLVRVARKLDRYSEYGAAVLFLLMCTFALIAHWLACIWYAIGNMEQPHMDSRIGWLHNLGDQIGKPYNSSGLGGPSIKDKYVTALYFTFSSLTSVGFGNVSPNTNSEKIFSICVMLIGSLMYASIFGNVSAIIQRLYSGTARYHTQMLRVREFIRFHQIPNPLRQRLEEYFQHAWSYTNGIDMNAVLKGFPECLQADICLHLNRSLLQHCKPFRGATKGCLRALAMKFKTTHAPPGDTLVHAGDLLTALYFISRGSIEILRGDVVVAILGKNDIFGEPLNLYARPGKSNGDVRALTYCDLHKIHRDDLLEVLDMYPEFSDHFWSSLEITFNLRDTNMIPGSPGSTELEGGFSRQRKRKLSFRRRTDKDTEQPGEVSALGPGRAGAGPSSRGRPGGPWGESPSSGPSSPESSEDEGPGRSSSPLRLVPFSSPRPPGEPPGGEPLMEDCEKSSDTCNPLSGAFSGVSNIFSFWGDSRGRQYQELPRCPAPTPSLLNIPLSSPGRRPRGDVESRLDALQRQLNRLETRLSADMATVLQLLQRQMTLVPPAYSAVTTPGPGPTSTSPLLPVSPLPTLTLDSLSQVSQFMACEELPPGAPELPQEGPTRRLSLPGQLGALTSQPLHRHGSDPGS
row,Compound,"hERG current change (%, negative = inhibition) at 10uM"
1,Cc1ccc(S(=O)(=O)N(C)/N=C/c2ccc(C(=O)O)cc2)cc1,-7.51%
2,O=C1N(Cc2cccc(Cl)c2)C[C@@H]2C[C@@H](c3ccco3)N3CCC[C@@]123,-25.9%
3,O=C1CCN(CCc2ccccc2)CCN1[C@H](COc1ccccc1)Cc1ccccc1,-78.6%
4,O=C(NCCN1CCOCC1)c1ccc(CS(=O)(=O)c2ccc(Cl)cc2)o1,-4.24%
5,CCOC(=O)C(C)On1c(-c2ccccc2)nc2ccc([N+](=O)[O-])cc21 (stereo not drawn),-51.3%
6,COc1ccc(C2=NS(=O)(=O)N(C)C(C(=O)Nc3ccc(C)cc3)=C2)cc1,-2.89%
7,Cc1cc(C)cc(-n2cnc3cc(C(=O)O)ccc32)c1,2.82%
8,O=C(CN1C(=O)c2cccc3cccc(c23)C1=O)N1CCCCC1,0.0571%
9,CCN1CCN(C(=O)/C=C/c2ccc(F)cc2)CC1,-43.2%
10,C[C@@H](C(=O)NCC1CC1)[C@H]1C[C@]1(C)[C@H](NC(=O)OCc1ccccc1)c1ccccc1,-7.08%
11,Cc1nc2sccn2c1-c1csc(NCc2ccccc2)n1,6.86%
12,Cn1cc(CN2CCC(C(=O)Nc3ccc(Oc4ccccc4F)cc3)CC2)cn1,-65.6%
13,CCOC(=O)C1(Cc2cccc(F)c2)CCN(C(=O)C2CCCO2)CC1 (stereo not drawn),10.2%
14,O=C(CCc1nc2ccccc2c(=O)[nH]1)Nc1cc(C(F)(F)F)ccc1N1CCOCC1,-35.3%
15,COc1cc(/C=N/Nc2ccc([N+](=O)[O-])cc2S(=O)(=O)N2CCOCC2)cc(OC)c1OC,-3.33%
16,COc1ccc(NC(=O)c2ccccn2)cc1OC,3.32%
17,CN(C)c1ccc(/C=C/c2nc3ccccc3s2)cc1,17.7%
18,O=S(=O)(NC1=NCCCCCC1)c1cccs1,3.19%
19,CC(C)(C)NCC(=O)N/N=C/c1ccc(OCc2ccccc2)cc1,-60.5%
20,COC(=O)C1=C(C(=O)OC)SC2(S1)C(C(=O)OC)=C(C(=O)OC)SC1=C2c2cccc(C)c2NC1(C)C,-51.6%
21,C=CCn1sc(N)c(C(=O)OCC)c1=S,0.673%
22,Cc1c(CCO)sc[n+]1CC(=O)OCCC12CC3CC(CC(C3)C1)C2.[Cl-],11.8%

row,Compound,"hERG current change (%, negative = inhibition) at 10uM"
1,COC(=O)C1CCN(C(=O)c2cc(OC)c(OC)c(OC)c2)CC1,19.3%
2,COc1ccc(CCC(=O)NCc2cn3ccsc3n2)cc1,13%
3,O=C(CN1CCN(C(=O)N2CCOCC2)CC1)Nc1cc(Cl)ccc1Cl,-59.9%
4,COc1ccc(CN(C)C(=O)CNC(=O)CNC(=O)c2ccc(Cl)cc2Cl)cc1F,-43.5%
5,Cc1occc1C(=O)NNC(=O)c1ccccc1F,13%
6,CCc1noc(C)c1C(=O)OC(C)C(=O)Nc1ccccc1OC (stereo not drawn),-12.8%
7,CN(CC(=O)Nc1ccc(Cl)cc1)C(=O)CCNC(=O)c1ccc(Cl)cc1,-67.7%
8,COCCCNCCOCCOc1ccc(Cl)cc1C(C)(C)C.O=C(O)C(=O)O,-50.6%
9,CC(=O)N1CCC(=O)N(C(C)C)c2ccccc21,3.9%
10,COc1ccc(S(=O)(=O)N2CCCN(Cc3cccc(F)c3)CC2)cc1,-44.6%
11,CCc1ccccc1NC(=S)NC1CC2CCCC(C1)N2Cc1cccs1 (stereo not drawn),-4.03%
12,COc1cccc(-c2cc(C(=O)N3CCN(C(=O)c4ccco4)CC3)on2)c1,-13.9%
13,O=C(OCC#CCSc1nnc(-c2ccccc2)o1)c1cccs1,-17.7%
14,COc1ccc(C(=O)c2nccc3ccccc23)cc1,0.535%
15,Cc1ccc(NC(=O)CN2CCc3ccccc3C2)cc1,-30.3%
16,Cn1c(C(=O)N2CCN(C(=O)c3ccco3)CC2)cc2c(=O)n3ccccc3nc21,-14.5%
17,C=C1Cn2c(nnc2-c2ccc(Cl)cc2)S1,-27.4%
18,COc1ccccc1NC(=O)COc1ccc(Br)cc1CNCCCN1CCOCC1.Cl,-58.6%
19,Cc1cccc(C)c1OCc1cc(C(=O)N2CCC(c3ccccc3)CC2)no1,-1.95%
20,CCN(CC)S(=O)(=O)c1ccc2c(c1)N(CC(=O)NCCc1ccc(S(N)(=O)=O)cc1)C(=O)CO2,-1.7%
21,CCOC(=O)CN1CC23C=CC(O2)C(C(=O)Nc2ccc(C(C)=O)cc2)C3C1=O (stereo not drawn),4.98%
22,Cc1cc(C(=O)CN2CCN(CC(=O)Nc3ccc(F)cc3)CC2)c(C)n1C1CC1,-74.5%

row,Compound,"hERG current change (%, negative = inhibition) at 10uM"
1,COc1ccc(C(c2nnnn2C2CCCCC2)N2CCN(C)CC2)c(OC)c1 (stereo not drawn),-4.87%
2,Cc1occc1-c1nnc(SCC(=O)N2CCN(c3ccccc3)CC2)n1C,-27.8%
3,Nc1c(N2CCCC2)c2ccccc2oc1=O,2.82%
4,CC1CN(C)C(C)CC1OC(=O)C(c1ccccc1)c1ccccc1 (stereo not drawn),-73.7%
5,NC(=O)NC1NC(=O)NC1=O (stereo not drawn),11.9%
6,Cc1cccc(N(CC(=O)N/N=C/c2ccccc2C(=O)O)S(C)(=O)=O)c1C,-28.9%
7,O=C(CNC(=O)c1cccc(F)c1)OCc1cc(=O)n2cc(Br)ccc2n1,-9.66%
8,CCOc1cc(NC(=O)c2ccccn2)c(OCC)cc1NC(=O)c1ccc(C)cc1,-13.7%
9,Cc1ccc(C(=O)CSc2nnc(-c3ccncc3)n2C)cc1,-3.2%
10,COc1ccc2c(c1)O[C@@H](c1cccc(C(F)(F)F)c1)[C@H](OC(=O)NCCc1ccc(OC)c(OC)c1)C2=O,-0.231%
11,CCOc1cc2[nH]c(=S)n(CCCN(CC)CC)c(=O)c2cc1OCC,-29.6%
12,O=C(NC1CCCCCC1)c1ccc2nc3cc(Cl)ccc3c(=O)n2c1,7.94%
13,O=C(C1CCCN(S(=O)(=O)c2cc(Cl)ccc2Cl)C1)N1CCCCCC1 (stereo not drawn),-62.4%
14,CCN1CCN(c2ccc(S(=O)(=O)N3CCOCC3)cc2NC(=O)c2ccccc2SC)CC1,-60.1%
15,CCN(CC)S(=O)(=O)c1ccc2c(c1)N(CC(=O)N1CCCC1)C(=O)CO2,-5.64%
16,O=C(COc1ccc2c(-c3ccccc3)cc(=O)oc2c1)NCCCn1ccnc1,-48.7%
17,CCCCn1nc(C(=O)Nc2ccccc2N2CCCC2)c2ccccc2c1=O,-9.4%
18,O=C(c1cccc([N+](=O)[O-])c1)N1CCN(c2ccc(Cl)cc2)CC1,-41.1%
19,COc1ccc(S(=O)(=O)N2CCC(c3nc4ccccc4[nH]3)CC2)cc1,10.3%
20,S=c1[nH]nc(COc2ccccc2)n1/N=C/c1ccc(Br)s1,-18.8%
21,CC(C)(C)NC(=O)Cn1nnc(-c2cccs2)n1,-4.07%
22,COc1ccccc1N1CCN(CCCOc2ccc(F)cc2)CC1,-71.8%

row,Compound,"hERG current change (%, negative = inhibition) at 10uM"
1,C=CCn1c(CCNC(=O)c2cccs2)nnc1SCC(=O)Nc1cccc(C(C)=O)c1,7.23%
2,Cc1nc2sc(C(c3cccc(F)c3)N3CCCCC3)c(O)n2n1 (stereo not drawn),4.79%
3,COc1ccc(Oc2coc3c(CN(C)C)c(O)ccc3c2=O)cc1,17.7%
4,O=C(N/C(=C\c1cccs1)C(=O)N1CCOCC1)c1cccs1,-9.07%
5,O=C(O)CCC(=O)NC1CCCCC1,6.89%
6,COc1cc(-c2nnc3n(CCc4ccccc4)c(=O)c4ccccc4n23)cc(OC)c1OC,-19.7%
7,C/C(=N\NC(=O)c1ccccc1O)c1cccc(NC(=O)c2ccccc2)c1,-0.335%
8,Cc1ccccc1NC(=O)Cc1nc(-c2c[nH]c(C(=O)N3CCCC3)c2)cs1,4.63%
9,CCN(CC)S(=O)(=O)c1ccc2[nH]c(=O)cc(C(=O)Nc3ccccc3N3CCOCC3)c2c1,-18.9%
10,O=C(CCN1CCN(C/C=C/c2ccccc2)CC1)Nc1cccc(F)c1,-77.9%
11,Br.CC(C)(C)C(=O)Cn1c(NCCCO)nc2ccccc21,-7.81%
12,CCS(=O)(=O)N1CCC(C(=O)NCCN2CCN(Cc3ccccc3)CC2)CC1,2.07%
13,CC(=O)N(C(C)=O)c1nc2nc(C)cc(C)n2n1,-42.3%
14,Cc1ccc(C)c(NC(=O)CSc2nnc(CCNC(=O)OC(C)(C)C)o2)c1,-12.3%
15,COc1ccc2oc(C(=O)OCC(=O)N3C(C)CCCC3C)c(C)c2c1 (stereo not drawn),-14.8%
16,CCC(C)NC(=O)CSc1nnc(-c2cc(-c3cccs3)nc3ccccc23)o1 (stereo not drawn),-0.833%
17,COc1ccc(N(C(=O)Cn2nnc(-c3ccc(F)cc3)n2)C(C)C(=O)NC2CCCC2)cc1 (stereo not drawn),-22%
18,Cc1ccccc1NS(=O)(=O)c1ccc(C)c(C(=O)N2CCOCC2)c1,1.47%
19,CCOc1ccc(CN2CCN(Cc3ccon3)CC2CCO)cc1 (stereo not drawn),-62.8%
20,CCOC(=O)NCN1C(=O)C2C3C=CC(C3)C2C1=O (stereo not drawn),-11.9%
21,CCC1CCCCN1CCCNC(=O)c1ccc2nc(N3CCC(C)CC3)sc2c1 (stereo not drawn),-64.5%
